Reference: the supplement of paper PMC8975748
Structures can show the parent of a compound that is named as a salt. ± gives the standard deviation of the averaged measurements.

How the values were obtained:
[1] = test system: Saccharomyces cerevisiae BY4741 SeMeCo community; assay: mean cell size (pixel area) (pixels); higher = larger cells; conditions: 10 µM; 24 h; SM minimal medium
In short: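 Yeast cells were fixed with paraformaldehyde, imaged by automated confocal microscopy and analysed in Harmony to obtain mean cell pixel area per well. They came from a four-plasmid fluorescent Saccharomyces cerevisiae BY4741 community, each plasmid complementing one auxotrophy and carrying a fluorescent marker. Before imaging, 70 µl of culture at OD600 = 0.3 was incubated for 24 h in SM medium in 384-well plates predosed acoustically with drug (final 10 µM). Values are means of 3 replicates. Same SeMeCo high-content imaging drug screen: Selleck FDA-approved drugs at 10 µM, 24 h in SM medium, 384-well plates, 3 replicates.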

[2] = test system: Saccharomyces cerevisiae BY4741 SeMeCo community; assay: z-score of prototroph abundance vs DMSO median; higher = larger share of this subpopulation than in DMSO controls; conditions: 10 µM; 24 h; SM minimal medium; subpopulation (auxotrophy): Prototroph
In short: (§1)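 A Saccharomyces cerevisiae BY4741 community carried four plasmids, each restoring one auxotrophy and encoding a distinct fluorescent protein. It was pre-grown overnight to OD600 1.0, diluted to 0.3, and 70 µl was added to 384-well plates acoustically predosed with library drugs (10 µM final), then grown 24 h in minimal SM medium. Cells were paraformaldehyde-fixed and imaged by automated confocal microscopy, with single-auxotroph fluorescent strains setting thresholds and autofluorescence correction. Each subpopulation's abundance was scored as a z-score against the vehicle-well median.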

[3] = test system: Saccharomyces cerevisiae BY4741 SeMeCo community; assay: z-score of subpopulation abundance vs DMSO median, subpopulation auxotrophic for M; higher = larger share of this subpopulation than in DMSO controls; conditions: 10 µM; 24 h; SM minimal medium; subpopulation (auxotrophy): M
In short: as §1

[4] = test system: Saccharomyces cerevisiae BY4741 SeMeCo community; assay: z-score of subpopulation abundance vs DMSO median, subpopulation auxotrophic for U; higher = larger share of this subpopulation than in DMSO controls; conditions: 10 µM; 24 h; SM minimal medium; subpopulation (auxotrophy): U
In short: as §1

[5] = test system: Saccharomyces cerevisiae BY4741 SeMeCo community; assay: z-score of subpopulation abundance vs DMSO median, subpopulation auxotrophic for H; higher = larger share of this subpopulation than in DMSO controls; conditions: 10 µM; 24 h; SM minimal medium; subpopulation (auxotrophy): H
In short: as §1

[6] = test system: Saccharomyces cerevisiae BY4741 SeMeCo community; assay: z-score of subpopulation abundance vs DMSO median, subpopulation auxotrophic for HM; higher = larger share of this subpopulation than in DMSO controls; conditions: 10 µM; 24 h; SM minimal medium; subpopulation (auxotrophy): HM
In short: as §1

[7] = test system: Saccharomyces cerevisiae BY4741 SeMeCo community; assay: z-score of subpopulation abundance vs DMSO median, subpopulation auxotrophic for UM; higher = larger share of this subpopulation than in DMSO controls; conditions: 10 µM; 24 h; SM minimal medium; subpopulation (auxotrophy): UM
In short: as §1

[8] = test system: Saccharomyces cerevisiae BY4741 SeMeCo community; assay: z-score of subpopulation abundance vs DMSO median, subpopulation auxotrophic for HL; higher = larger share of this subpopulation than in DMSO controls; conditions: 10 µM; 24 h; SM minimal medium; subpopulation (auxotrophy): HL
In short: as §1

[9] = test system: Saccharomyces cerevisiae BY4741 SeMeCo community; assay: z-score of subpopulation abundance vs DMSO median, subpopulation auxotrophic for HLU; higher = larger share of this subpopulation than in DMSO controls; conditions: 10 µM; 24 h; SM minimal medium; subpopulation (auxotrophy): HLU
In short: as §1

[10] = test system: Saccharomyces cerevisiae BY4741 SeMeCo community; assay: z-score of subpopulation abundance vs DMSO median, subpopulation auxotrophic for HLM; higher = larger share of this subpopulation than in DMSO controls; conditions: 10 µM; 24 h; SM minimal medium; subpopulation (auxotrophy): HLM
In short: as §1

[11] = test system: Saccharomyces cerevisiae BY4741 SeMeCo community; assay: z-score of subpopulation abundance vs DMSO median, subpopulation auxotrophic for HUM; higher = larger share of this subpopulation than in DMSO controls; conditions: 10 µM; 24 h; SM minimal medium; subpopulation (auxotrophy): HUM
In short: as §1

[12] = test system: Saccharomyces cerevisiae BY4741 SeMeCo community; assay: z-score of subpopulation abundance vs DMSO median, subpopulation auxotrophic for HLUM; higher = larger share of this subpopulation than in DMSO controls; conditions: 10 µM; 24 h; SM minimal medium; subpopulation (auxotrophy): HLUM
In short: as §1

[13] = test system: Saccharomyces cerevisiae BY4741 SeMeCo community; assay: z-score of subpopulation abundance vs DMSO median, subpopulation auxotrophic for L; higher = larger share of this subpopulation than in DMSO controls; conditions: 10 µM; 24 h; SM minimal medium; subpopulation (auxotrophy): L
In short: as §1

[14] = test system: Saccharomyces cerevisiae BY4741 SeMeCo community; assay: z-score of subpopulation abundance vs DMSO median, subpopulation auxotrophic for LM; higher = larger share of this subpopulation than in DMSO controls; conditions: 10 µM; 24 h; SM minimal medium; subpopulation (auxotrophy): LM
In short: as §1

[15] = test system: Saccharomyces cerevisiae BY4741 SeMeCo community; assay: z-score of subpopulation abundance vs DMSO median, subpopulation auxotrophic for HU; higher = larger share of this subpopulation than in DMSO controls; conditions: 10 µM; 24 h; SM minimal medium; subpopulation (auxotrophy): HU
In short: as §1

[16] = test system: Saccharomyces cerevisiae BY4741 SeMeCo community; assay: z-score of subpopulation abundance vs DMSO median, subpopulation auxotrophic for LUM; higher = larger share of this subpopulation than in DMSO controls; conditions: 10 µM; 24 h; SM minimal medium; subpopulation (auxotrophy): LUM
In short: as §1

SMILES | mean cell size [1] | z-score of prototroph abundance [2] | z-score of subpopulation abundance [3] | z-score of subpopulation abundance [4] | z-score of subpopulation abundance [5] | z-score of subpopulation abundance [6] | z-score of subpopulation abundance [7] | z-score of subpopulation abundance [8] | z-score of subpopulation abundance [9] | z-score of subpopulation abundance [10] | z-score of subpopulation abundance [11] | z-score of subpopulation abundance [12] | z-score of subpopulation abundance [13] | z-score of subpopulation abundance [14] | z-score of subpopulation abundance [15] | z-score of subpopulation abundance [16]
CCN[C@@H]1C[C@H](N)[C@@H](O[C@H]2OC(CN)=CC[C@H]2N)[C@H](O)[C@H]1O[C@H]1OC[C@](C)(O)[C@H](NC)[C@H]1O [Netilmicin Sulfate] | 12.1 ± 0.17 | -0.66 | 1.38 | 0.67 | -0.25 | 0.03 | 0.17 | -0.24 | 0.09 | 1.14 | 0.71 | 0.72 | – | – | – | –
N[C@@H](CCC(=O)O)C(=O)O [(S)-Glutamic acid] | 12.1 ± 0.22 | 0.18 | -0.4 | – | 0.17 | -0.08 | -0.63 | -0.27 | -0.63 | – | -0.56 | 0.06 | 0.52 | 0.15 | -0.75 | -0.99
C[C@@H](O)[C@H]1C(=O)N2C(C(=O)O)=C(S[C@@H]3CN[C@H](CNS(N)(=O)=O)C3)[C@H](C)[C@H]12 [Doripenem Hydrate] | 12.38 ± 0.092 | 0.39 | -0.6 | 0.2 | -0.3 | -0.76 | – | -0.25 | -0.09 | -0.78 | – | -1.04 | 0.82 | -0.44 | -0.19 | -0.2
CC(C)[N+](C)(CCOC(=O)C1c2ccccc2Oc2ccccc21)C(C)C [Propantheline bromide] | 12.5 ± 0.22 | 0.94 | 1.26 | -0.28 | 0.9 | – | -1.12 | -0.65 | -1.23 | – | -1.29 | – | – | – | -0.76 | -1.5
